Compounds without any hit were thinned out: in the full panel of roughly 79,000, 15% have a hit. Unmarked numbers belong to inactive results. Calls of active or inactive are those of the source. Cut-off read from the data, not from the text of the source: active = growth inhibition above about 70%; inactive = the rest.

The nature of experiment [1]: NCI Yeast Anticancer Drug Screen. Data for the rad50 strain (AID 155).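 Note: 0% = growth of vehicle-only cultures of the same strain.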 The following applies: S. cerevisiae rad50 strain growth inhibition, stronger effect = higher value. Summed up: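 Compounds were tested on a yeast strain with an engineered DNA damage repair alteration; the reported value is growth inhibition normalised to vehicle treatment.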
Experiment [2] can be described thus: NCI Yeast Anticancer Drug Screen. Data for the mec2-1 strain (AID 157). To be noted: S. cerevisiae mec2-1 strain, stronger effect = higher value. Summed up:
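Strain: mec2-1 (DNA repair/cell cycle alteration). Compound exposure, then growth measured; inhibition expressed relative to vehicle.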

Experiment [3] can be described thus: NCI Yeast Anticancer Drug Screen. Data for the sgs1 mgt1 strain (AID 161).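 Note: 0% = growth of cultures given vehicle only.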 The following applies: S. cerevisiae sgs1 mgt1 strain, stronger effect = higher value. Summed up: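 Genetically altered yeast, compound exposure, growth inhibition relative to vehicle.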
A short description of experiment [4]: NCI Yeast Anticancer Drug Screen. Data for the cln2 rad14 strain (AID 165).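 Note: 0% = growth equal to vehicle treated cultures.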 The following applies: S. cerevisiae cln2 rad14 strain, stronger effect = higher value. Summed up:
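Compounds are applied to the cln2 rad14 yeast strain, and growth is then compared with that of vehicle-treated cultures to give inhibition.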

A short description of experiment [5]: NCI Yeast Anticancer Drug Screen. Data for the bub3 strain (AID 167). To be noted: S. cerevisiae bub3 mutant strain, stronger effect = higher value. In a few lines:
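Growth of a checkpoint-deficient yeast mutant is measured after compound exposure. Values represent inhibition relative to vehicle.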

Experiment [6] is described as follows: NCI Yeast Anticancer Drug Screen. Data for the mlh1 rad18 strain (AID 175). The following applies: S. cerevisiae mlh1 rad18 strain growth inhibition, stronger effect = higher value. Summed up:
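Read-out is yeast growth inhibition, calculated against vehicle-only controls. The compound was applied to a strain engineered with DNA damage repair alterations.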

[7] abbreviates: at 5.0 µM (retest, dose inferred, filed as 0.5).
The mark [8] stands for this setting: at 50.0 µM (retest, dose inferred, filed as 5.0).

On to `CCC(=O)c1ccc2ccc3ccccc3c2c1`, for which the growth inhibition is 6% in experiment [1] (setting [7]); 60% in experiment [1] (setting [8]); 62.5% in experiment [1] (at 50.0 µM); 8% in experiment [2] (setting [7]); 34% in experiment [2] (setting [8]); 26.4% in experiment [2] (at 50.0 µM). Besides, the growth inhibition in experiment [3] (setting [7]) is 4%; in experiment [3] (setting [8]) it was 72% (active); in experiment [3] (at 50.0 µM), 65.2%; in experiment [4] (setting [7]), 4%; in experiment [4] (setting [8]), 45%; in experiment [4] (at 50.0 µM), -7.25%. In addition, the growth inhibition is 12% in experiment [5] (setting [7]); 87% (active) in experiment [5] (setting [8]); 68.8% in experiment [5] (at 50.0 µM); 5% in experiment [6] (setting [7]); 64% in experiment [6] (setting [8]); 50.9% in experiment [6] (at 50.0 µM).
For `COc1cccc(C(=O)C(CN(C)C)CN(C)C)c1`, the growth inhibition in experiment [1] (setting [7]) was 22%; in experiment [1] (setting [8]) it was 70% (active); in experiment [1] (at 50.0 µM), 12.2%; in experiment [2] (setting [7]) it was 26%; in experiment [2] (setting [8]), 69%; in experiment [2] (at 50.0 µM) it was 30.2%. For the same molecule, the growth inhibition is 24% in experiment [3] (setting [7]); 88% (active) in experiment [3] (setting [8]); 61% in experiment [3] (at 50.0 µM); 24% in experiment [4] (setting [7]); 79% (active) in experiment [4] (setting [8]); 33% in experiment [4] (at 50.0 µM). The growth inhibition in experiment [5] (setting [7]) is 24%; in experiment [5] (setting [8]) it was 85% (active); in experiment [5] (at 50.0 µM), 71.2% (active); in experiment [6] (setting [7]), 30%; in experiment [6] (setting [8]), 93% (active); in experiment [6] (at 50.0 µM), 3%.
With `CCC[CH2][Sn]([CH2]CCC)([O]C(=O)c1cc(F)cc(F)c1)[O]C(=O)c1cc(F)cc(F)c1`, the growth inhibition in experiment [1] (setting [7]) was 54%; in experiment [1] (setting [8]) it was 54%; in experiment [1] (at 50.0 µM) it was 22.4%; in experiment [2] (setting [7]), 26%; in experiment [2] (setting [8]), 26%; in experiment [2] (at 50.0 µM), 52.4%. Also, the growth inhibition in experiment [3] (setting [7]) is 65%; in experiment [3] (setting [8]), 65%; in experiment [3] (at 50.0 µM), 16.4%; in experiment [4] (setting [7]) it was 18%; in experiment [4] (setting [8]), 18%; in experiment [4] (at 50.0 µM) it was 36.2%. The growth inhibition was 21% in experiment [5] (setting [7]); 21% in experiment [5] (setting [8]); 67.7% in experiment [5] (at 50.0 µM); 21% in experiment [6] (setting [7]); 21% in experiment [6] (setting [8]); 68.1% in experiment [6] (at 50.0 µM).
In the case of `CC(C(O)c1ccccc1)[N+](=O)[O-]` (stereo not given), the growth inhibition in experiment [1] (setting [7]) is 67%; in experiment [1] (setting [8]), 96% (active); in experiment [1] (at 50.0 µM), 97% (active); in experiment [2] (setting [7]), 8%; in experiment [2] (setting [8]) it was 41%; in experiment [2] (at 50.0 µM), 29.2%. Moreover, the growth inhibition in experiment [3] (setting [7]) is 6%; in experiment [3] (setting [8]) it was 53%; in experiment [3] (at 50.0 µM), 55.1%; in experiment [4] (setting [7]) it was 3%; in experiment [4] (setting [8]) it was 63%; in experiment [4] (at 50.0 µM), 28.1%. Also, the growth inhibition is 1% in experiment [5] (setting [7]); 78% (active) in experiment [5] (setting [8]); 39.6% in experiment [5] (at 50.0 µM); 7% in experiment [6] (setting [7]); 74% (active) in experiment [6] (setting [8]); 38.5% in experiment [6] (at 50.0 µM).
With `CCOc1cc(/C=N/NC(=S)NC23CC4CC(CC(C4)C2)C3)ccc1O`, the growth inhibition in experiment [1] (setting [7]) is -3%; in experiment [1] (setting [8]), 11%; in experiment [1] (at 50.0 µM), 40.6%; in experiment [2] (setting [7]), -5%; in experiment [2] (setting [8]) it was 30%; in experiment [2] (at 50.0 µM) it was 40.5%. In addition, the growth inhibition in experiment [3] (setting [7]) was 0%; in experiment [3] (setting [8]), 61%; in experiment [3] (at 50.0 µM), 41.3%; in experiment [4] (setting [7]), 49%; in experiment [4] (setting [8]) it was 16%; in experiment [4] (at 50.0 µM), 45.1%. For the same molecule, the growth inhibition in experiment [5] (setting [7]) is -7%; in experiment [5] (setting [8]) it was -100%; in experiment [5] (at 50.0 µM), 9.55%; in experiment [6] (setting [7]) it was 1%; in experiment [6] (setting [8]) it was 29%; in experiment [6] (at 50.0 µM), 47.6%.
As for `CNc1ccc2c(c1)c1ccccc1n2C`, the growth inhibition in experiment [1] (setting [7]) is 11%; in experiment [1] (setting [8]), 26%; in experiment [1] (at 50.0 µM) it was 71.3% (active); in experiment [2] (setting [7]), 2%; in experiment [2] (setting [8]) it was -67%; in experiment [2] (at 50.0 µM), 4.2%. Further, the growth inhibition in experiment [3] (setting [7]) was 3%; in experiment [3] (setting [8]), 21%; in experiment [3] (at 50.0 µM), 40.1%; in experiment [4] (setting [7]), -1%; in experiment [4] (setting [8]) it was -1%; in experiment [4] (at 50.0 µM) it was 65.5%. The growth inhibition in experiment [5] (setting [7]) was -1%; in experiment [5] (setting [8]) it was 35%; in experiment [5] (at 50.0 µM), 74.5% (active); in experiment [6] (setting [7]), 14%; in experiment [6] (setting [8]), 34%; in experiment [6] (at 50.0 µM), 52%.
On to `C[n+]1c(-c2ccc(/C=C/C=N\NC(=O)c3ccc(C(=O)N/N=C\C=C\c4ccc(-c5cn6ccccc6[n+]5C)cc4)cc3)cc2)cn2ccccc21`, for which the growth inhibition is 18% in experiment [1] (setting [7]); 98% (active) in experiment [1] (setting [8]); 96.1% (active) in experiment [1] (at 50.0 µM); 5% in experiment [2] (setting [7]); 97% (active) in experiment [2] (setting [8]); 96.8% (active) in experiment [2] (at 50.0 µM). For the same molecule, the growth inhibition in experiment [3] (setting [7]) is 16%; in experiment [3] (setting [8]) it was 98% (active); in experiment [3] (at 50.0 µM) it was 96.8% (active); in experiment [4] (setting [7]) it was 22%; in experiment [4] (setting [8]) it was 97% (active); in experiment [4] (at 50.0 µM) it was 96.3% (active). In addition, the growth inhibition in experiment [5] (setting [7]) was 36%; in experiment [5] (setting [8]) it was 97% (active); in experiment [5] (at 50.0 µM), 95.5% (active); in experiment [6] (setting [7]), 21%; in experiment [6] (setting [8]), 97% (active); in experiment [6] (at 50.0 µM) it was 96.8% (active).
Consider `O=C(Nc1ccccc1-c1nn(C(=S)Nc2ccccc2)c(=S)n(C(=S)Nc2ccccc2)c1=O)C(F)(F)F`, for which the growth inhibition in experiment [1] (setting [7]) was 6%; in experiment [1] (setting [8]), 59%; in experiment [1] (at 50.0 µM) it was 47.1%; in experiment [2] (setting [7]), 2%; in experiment [2] (setting [8]), 87% (active); in experiment [2] (at 50.0 µM), 88.1% (active). Besides, the growth inhibition in experiment [3] (setting [7]) is 10%; in experiment [3] (setting [8]), 77% (active); in experiment [3] (at 50.0 µM), 46.5%; in experiment [4] (setting [7]), 7%; in experiment [4] (setting [8]) it was 38%; in experiment [4] (at 50.0 µM), 17.2%. The growth inhibition in experiment [5] (setting [7]) was -41%; in experiment [5] (setting [8]), 50%; in experiment [5] (at 50.0 µM), 15.4%; in experiment [6] (setting [7]) it was 3%; in experiment [6] (setting [8]), 88% (active); in experiment [6] (at 50.0 µM), 81.5% (active).
As to `O=C(Cn1cnc2ccc([N+](=O)[O-])cc21)N1CCN(c2ccccc2)CC1`, the growth inhibition was -2% in experiment [1] (setting [7]); -7% in experiment [1] (setting [8]); 10.3% in experiment [1] (at 50.0 µM); 4% in experiment [2] (setting [7]); 8% in experiment [2] (setting [8]); 19.6% in experiment [2] (at 50.0 µM). Moreover, the growth inhibition in experiment [3] (setting [7]) was -25%; in experiment [3] (setting [8]) it was 2%; in experiment [3] (at 50.0 µM) it was 12.1%; in experiment [4] (setting [7]) it was 7%; in experiment [4] (setting [8]), -5%; in experiment [4] (at 50.0 µM), -53.6%. The growth inhibition in experiment [5] (setting [7]) is 10%; in experiment [5] (setting [8]) it was 7%; in experiment [5] (at 50.0 µM) it was -15.4%; in experiment [6] (setting [7]), -9%; in experiment [6] (setting [8]), -22%; in experiment [6] (at 50.0 µM) it was 0.6%.
Turning to `CCC1CCC(CC)C1=O` (stereo not given), the growth inhibition in experiment [1] (setting [7]) was 1%; in experiment [1] (setting [8]) it was 5%; in experiment [1] (at 50.0 µM) it was 94.2% (active); in experiment [2] (setting [7]), -2%; in experiment [2] (setting [8]) it was -1%; in experiment [2] (at 50.0 µM), 93.9% (active). The growth inhibition was 0% in experiment [3] (setting [7]); 3% in experiment [3] (setting [8]); 51.6% in experiment [3] (at 50.0 µM); -2% in experiment [4] (setting [7]); 3% in experiment [4] (setting [8]); 36.5% in experiment [4] (at 50.0 µM). In addition, the growth inhibition in experiment [5] (setting [7]) was 2%; in experiment [5] (setting [8]), 4%; in experiment [5] (at 50.0 µM), 97.4% (active); in experiment [6] (setting [7]) it was -2%; in experiment [6] (setting [8]), 7%; in experiment [6] (at 50.0 µM), 43.2%.

(Values after PubChem BioAssay (NCI).)
